In all, about 300,000 compounds went through this assay and about 37,000 (12%) were called active. No stated cut-off is given here; in the data, active means max response mostly above about 13% (no sharp cut-off); inactive means mostly below about 14%. The full list was thinned out, with actives kept by preference.
Experiment: Cycloheximide Counterscreen for Small Molecule Inhibitors of Shiga Toxin; further: read at 38.3 µM for the half of the compounds with a filed dose; 0% is about no effect
Settings: cell reporter, cycloheximide protein synthesis inhibition counterscreen; active compounds read high

SMILES	max response
O=C(Nc1ccc2c(c1)OCCO2)C(c1ccc(F)cc1)N1CCCCC1 (stereo unspecified)	-0.355% (inactive)
COc1ccc(-c2ccc(OC)c(C3C4C=CCC(C)C4C(=O)N3Cc3ccccc3)c2)cc1C (stereo unspecified)	28.8% (inactive)
COc1cc(/C=N/NC(=O)Nc2ccccc2)ccc1OCCOc1ccccc1C	-1.6% (inactive)
COC(=O)c1ccc2c(=O)n(CCN3CCOCC3)c(SCC(=O)Nc3cccc(OC)c3)nc2c1	-1.03% (inactive)
COCn1c(COc2ccccc2)nc2ccccc21	36.4% (active)
CCCN(CCC)C(=S)Nc1cc(C(=O)OC)ccc1C(=O)OC	-1.36% (inactive)
CC(=C1C(=O)c2ccccc2C1=O)N1CCN(c2ccccn2)CC1	4.62% (inactive)
COc1ccc(N2C(=O)CN=C2Nc2cccc(C)c2C)cc1OC	1.91% (inactive)
O=C(NCC(=O)N(c1ccccc1)C(C(=O)NCC1CCCO1)c1ccccc1)c1cccs1 (stereo unspecified)	-2% (inactive)
O=c1c2c(nc3cc(-c4cccc(Cl)c4)[nH]n13)CCCC2	52.1% (active)
Cc1cccc(N(C)C(=O)c2cc3c(=O)[nH]c4ccc(C)cc4c3s2)c1	-2.49% (inactive)
COc1ccc(C)cc1-n1nnnc1SCc1nc2ccccc2c(=O)[nH]1	10.3% (inactive)
CC/C(=N\NC(=O)c1c(C)nc2ccccn12)c1ccc(Cl)cc1	6.12% (inactive)
O=C(Cc1ccccc1)Nc1c(Cl)ccc2nsnc12	-0.56% (inactive)
COc1ccc2c(c1OC)C(=O)c1ccccc1C2=O	2.67% (inactive)
O=C(O)CCC(=O)N(Cc1ccco1)c1nc(-c2ccccc2)cs1	-1.24% (inactive)
CCOC(=O)c1csc(NC(=O)Nc2cccc(OC)c2)n1	15% (active)
O=C(CN1C(=O)COc2ccccc21)Nc1ccc(F)cc1	44.7% (active)
COc1ccc2c(c1)CCc1c(C(=O)N3CCc4ccccc4C3)noc1-2	30.1% (active)

SMILES	max response
COc1ccc(-c2nnc(NC(=O)CS(=O)(=O)c3ccc(Cl)cc3)o2)c(OC)c1	13.7% (inactive)
Cc1ccc(NC(=S)NCc2ccccc2Cl)c(C)c1	10.7% (inactive)
Cc1sc2ncn(CC(=O)NCCCC(=O)N(C)Cc3ccccc3)c(=O)c2c1C	0.104% (inactive)
Cn1c(SCc2c(F)cccc2Cl)nnc1-c1cnccn1	56.4% (active)
COc1cccc(N(CC(=O)NCc2ccccc2)C(=O)CCC(=O)Nc2nccs2)c1	-5.29% (inactive)
CC(=O)c1cc(-c2ccccc2)n(CC(=O)NC2CCCCC2)c1C	-3.63% (inactive)
Cc1ccc(S(=O)(=O)NCCC(=O)Nc2ccc(C)c(Cl)c2)cc1C	-4.03% (inactive)
COc1cc(OC)c2c(-c3cccc(-c4cccc(N)c4)c3)cc(=O)oc2c1	-2.04% (inactive)
COc1ccc(C2C(C(=O)N3CCN(c4ccc(OC)cc4)CC3)c3ccccc3C(=O)N2C)cc1 (stereo unspecified)	-3.17% (inactive)
Cc1ccc(-c2nc(-c3ccncc3)no2)c(C)c1	43.8% (active)
COc1ccc(CCC(=O)OCC(=O)Nc2ccc(C)c(S(=O)(=O)N(C)C)c2)cc1	-1.02% (inactive)
CC(CN1CCOCC1)c1ccccc1 (stereo unspecified)	2.67% (inactive)
COCCNC(=O)Nc1ccc2nc(-c3ccco3)c(-c3ccco3)nc2c1	-4.08% (inactive)
COc1ccc(Cc2n[nH]c(=S)n2NC(=O)Nc2ccc(C)cc2)cc1	37.1% (active)
O=C(Nc1ccc2sc3ccccc3c(=O)c2c1)c1ccccc1Cl	40.4% (active)
COc1ccc(C2NC(=O)N(C)C(C)=C2[N+](=O)[O-])cc1 (stereo unspecified)	-2.28% (inactive)
Cc1cc(C)c(NC(=O)CN2CCCCCC2)c(C)c1	34.2% (active)
O=C(CSc1ccc(-c2ccc(F)cc2)nn1)Nc1ccc2c(c1)OCCO2	10.9% (inactive)
CC(C)CNC(=S)NNC(=O)c1nn(C)cc1Cl	-2.88% (inactive)

SMILES	max response
CCn1c(=O)c(C(=O)NCc2ccc3c(c2)OCO3)c(O)c2ccccc21	-2.8% (inactive)
COc1ccc(C(C(=O)NCc2ccccc2)N(Cc2cccs2)C(=O)c2cnccn2)cc1 (stereo unspecified)	0.798% (inactive)
CCCCCCCC(=O)NC(Nc1ccccc1OC)C(Cl)(Cl)Cl (stereo unspecified)	1.89% (inactive)
O=C(NC1CCN(S(=O)(=O)c2ccc(F)cc2)CC1)c1ccccc1	-0.862% (inactive)
COc1cccc(CNC(=O)c2nnn(CC(=O)Nc3cc(C)ccc3C)c2N)c1	7.9% (inactive)
CC(=O)Nc1ccc(SCC(=O)Nc2ccccc2Oc2ccccc2)cc1	0.468% (inactive)
COc1ccccc1N1CCN(c2ccc([N+](=O)[O-])nc2)CC1	12.7% (inactive)
CN(c1ccccc1)S(=O)(=O)c1cc(C(=O)Nc2nc3ccccc3[nH]2)ccc1Cl	16.5% (active)
Cc1cc(C)nc(N/N=C/c2ccc([N+](=O)[O-])o2)n1	0.645% (inactive)
COc1ccc2[nH]cc(CCN3C(=O)c4ccc(C(=O)O)cc4C3=O)c2c1	21.7% (active)
Nc1nc(SCc2cccc(Br)c2)n[nH]1	0.308% (inactive)
CCc1ccccc1NC(=O)[C@@H]1CCC(=O)N1C1OC(=O)c2c1ccc(OC)c2OC (stereo partly specified)	-2.07% (inactive)
O=C(NCCN1CCOCC1)c1ccc(/C=C2\Sc3ccccc3N(Cc3ccc(F)cc3)C2=O)cc1	11.1% (inactive)
CC(C)(C)c1ccc(Cn2nnc3c(=O)[nH]c(C4CCCN(C(=O)c5ccco5)C4)nc32)cc1 (stereo unspecified)	4.58% (inactive)
Cc1cccc(N2C(=O)N3[C@H](c4ccc(F)cc4)[C@@H]4C(=O)N(C5CCCCC5)C(=O)[C@@H]4[C@]3(Cc3ccccc3)C2=O)c1	1.33% (inactive)
CC(C)(C)C(=O)CN1C2=NCCN2c2ccccc21	-2.32% (inactive)
O=C(Nc1c(-c2ccccc2)nc2c(Br)cc(Br)cn12)c1ccco1	14.7% (inactive)
CCOC(=O)C1C(c2ccc(Cl)cc2)NC(=S)NC1(O)C(F)(F)F (stereo unspecified)	-4.55% (inactive)
